Screening results from PubChem BioAssay.
Wnt act: Wnt/beta-catenin pathway activators, primary screen, cell-based, plate reader, single point | AID 743398, 2014 | activation, % at 9.35 µM | actives 1.2% (n = 300,000) | Wnt/beta-catenin reporter cell assay, activator; in the data active = activation above about 30%, passing the limit was not always enough; inconclusive = no clear call, values can overlap the other calls;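 also: 0% = neutral control wells and 100% = positive control wells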
esBAF inh: Bmi1 luciferase reporter increase in mESCs, primary screen, esBAF inhibitor project, mouse ES cells, Bmi1 luciferase knock-in, single point | 24 h; 100% = twice the neutral-well signal | reporter increase, % at 12.5 µM | actives 2% (n = 350,000) | AID 602393, 2012; in the data active = activation above about 40%; inconclusive = no clear call, values can overlap the other calls;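 also: 0% = median of the plate's neutral control wells and 100% = double that signal; a rise in the Bmi1 reporter signal indicates esBAF inhibition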
Vif inh: HIV Vif self-association inhibitors, primary screen, imaging, HEK293T, single point. AID 602346, 2012. actives 0.35% (n = 340,000). HEK293T cells, Vif self-association by quenched fluorescence, 24 h. inhibition, % at 7.49 µM; in the data active = inhibition above about 50%, passing the limit was not always enough; inconclusive = no clear call, values can overlap the other calls; inactive = below about 31%
MITF TRPM1 HTS: activators of MITF-driven TRPM1 promoter reporter, primary screen, cell-based, SK-MEL-5, luciferase, single point; SK-MEL-5 TRPM1-promoter luciferase, 24 h; % of positive control, neutral wells = 0; AID 588334, 2011; actives 0.75% (n = 300,000); activation, % at 12.5 µM;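 active = mean activation of at least 80% with every replicate also reaching 80%; inconclusive = mean reaches 80% but some replicate falls short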;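 also: 0% = neutral control wells and 100% = parthenolide positive control wells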
PvdQ inh: P. aeruginosa PvdQ acylase inhibitors, primary screen, biochemical, fluorescence, plate reader and imaging, single point. AID 488965, 2010. PvdQ acylase [Pseudomonas aeruginosa LESB58]. inhibition, % at 10 µM. purified PvdQ acylase. actives 0.063% (n = 340,000); in the data active = inhibition above about 30%, passing the limit was not always enough; inconclusive = no clear call, values can overlap the other calls;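 also: 0% = vehicle neutral wells and 100% = reference inhibitor wells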
Glyco luc inh: increase of ERlucT glycosylation luciferase signal, primary screen, N-linked glycosylation inhibitor project, D54 ERlucT cells, luminescence, set 2 | actives 0.23% (n = 360,000) | D54 ERlucT glycosylation luciferase reporter, 24 h; percent of 100 nM tunicamycin response | reporter increase, % at 12.5 µM;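 active = mean luciferase reporter signal, scaled so untreated is 0 and the glycosylation-blocking control 100, at or above a set limit in every replicate; inconclusive = mean reaches the limit but not every replicate does; inactive = mean below the limit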;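 also: luciferase carries N-glycosylation sites so blocking glycosylation raises the light; 0% = median of neutral control wells and 100% = median of 100 nM tunicamycin wells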
* = called active by the depositor; u = inconclusive; x = no result given. Compounds with a hit are over-represented: about 2.9% of the library has one in this group of screens.

SMILES	Wnt act	esBAF inh	Vif inh	MITF TRPM1 HTS	PvdQ inh	Glyco luc inh
CO[C@@H]1CN(C)C(=O)c2cc(NC(=O)C3CC3)ccc2OC[C@@H](C)N(Cc2cccc(F)c2)C[C@H]1C	x	-2	x	x	x	x
Cc1cc(NCc2ccccn2)n2ncc(-c3ccc(Cl)cc3)c2n1	u	x	-1	x	-8	-1
COc1cccc2cc(C(=O)NCc3ccccc3Cl)c(=O)oc12	16	u	3	u	-15	1
O=C(Nc1ccc(N2CCCC2)cc1)c1cccc(Cl)c1Cl	-1	85*	-4	x	-16	1
N#C/C(=C\c1ccc(OCc2ccccc2)cc1)C(N)=O	41*	x	-2	63	5	2
C[C@@H]1CN([C@H](C)CO)C(=O)c2cc(N(C)C)ccc2O[C@@H](C)CCCCO[C@@H]1CN(C)C(=O)Nc1ccc2c(c1)OCO2	x	18	x	x	x	x
COc1cccc(S(=O)(=O)N[C@@H]2CC[C@H](CC(=O)NCc3ccc(F)cc3)O[C@@H]2CO)c1	x	0	x	x	x	x
CCN(CC)C(=O)/C=C/c1ccccc1	10	x	x	35	-6	1
O=C(c1ccco1)n1nc(-c2ccco2)nc1SCc1ccccc1	22	45*	3	37	-8	1
O=C(NCC[C@@H]1CC[C@@H](NC(=O)c2ccc3c(c2)OCO3)[C@H](CO)O1)Nc1ccc(Cl)cc1	x	63*	x	x	x	x
C[C@@H]1CN([C@H](C)CO)C(=O)c2cc(NC(=O)c3ccncc3)ccc2O[C@@H]1CN(C)Cc1ccncc1	x	-1	x	x	x	x
CCN(CC)CCn1c(SCC(=O)NCCC2=CCCCC2)nc2c(sc3ccccc32)c1=O	2	x	-4	-14	0	-5
CCCOC(=O)c1ccc(NC(=O)C(CC)CC)cc1	x	51*	6	31	-2	-1
CCCNC(=O)C[C@@H]1C[C@@H]2c3cc(NC(=O)C4CCOCC4)ccc3O[C@@H]2[C@H](CO)O1	x	-3	x	x	x	x
CN(C)C=Nc1ccc2nc3c(cc2c1)[nH]c1ccccc13	39*	3	-11	68	-5	1
C[C@H](CO)N1C[C@H](C)[C@@H](CN(C)C(=O)Nc2ccc3c(c2)OCO3)Oc2c(NS(C)(=O)=O)cccc2C1=O	x	6	x	x	x	x
CCCCSc1nc(C(=O)O)cc(=O)[nH]1	38*	-1	1	-8	-11	1
COc1ccc(-c2ccnc3cc(C(=O)O)nn23)cc1	-11	x	5	0	-8	0
CNC(=O)COC(=O)c1cc2c(C)nn(-c3ccc(F)cc3)c2s1	-1	-6	22	12	5	0
CCC(C(=O)Nc1ccc2c(c1)OCCO2)n1nnc2ccccc2c1=O (stereo not drawn)	15	59*	3	88*	-13	-1
COc1ccc(C(=O)Nc2cc(OC)c(Cl)cc2OC)cc1	2	x	3	9	-16	3
C[C@@H]1CN([C@H](C)CO)C(=O)Cc2cc(NC(=O)C3CCCCC3)ccc2O[C@H]1CN(C)C(=O)Nc1ccc2c(c1)OCO2	x	52*	x	x	x	x
Cc1cccc(C(=O)O/N=C(\N)c2ccc(Cl)cc2)c1	44*	x	-4	27	11	-1
Cc1nc2ccc(N=NC3=C(O)CC(C)(C)CC3=O)cc2s1	18	49*	0	43	4	-6
COc1ccc(CN(C)C[C@@H]2Oc3ccc(NC(=O)C4CCCCC4)cc3C(=O)N([C@@H](C)CO)C[C@@H]2C)cc1	x	2	x	x	x	x
CCCC(=O)Nc1ccc2c(c1)C(=O)N(C)[C@@H]1CC[C@H](CC(=O)NCc3ccccc3Cl)O[C@H]1CO2	x	-4	x	x	x	x
